The full list was thinned out, with hits kept by preference.
mHTT-CaM PPI inh – disrupts binding of mutant huntingtin to calmodulin; P42858; AlphaScreen His-mHTT/GST-CaM binding, luminescence; inhibition, % at 15 µM; actives 3.6% (n = 190,000); AID 1671202
Target sequence (P42858 whole entry, looked up, change not shown): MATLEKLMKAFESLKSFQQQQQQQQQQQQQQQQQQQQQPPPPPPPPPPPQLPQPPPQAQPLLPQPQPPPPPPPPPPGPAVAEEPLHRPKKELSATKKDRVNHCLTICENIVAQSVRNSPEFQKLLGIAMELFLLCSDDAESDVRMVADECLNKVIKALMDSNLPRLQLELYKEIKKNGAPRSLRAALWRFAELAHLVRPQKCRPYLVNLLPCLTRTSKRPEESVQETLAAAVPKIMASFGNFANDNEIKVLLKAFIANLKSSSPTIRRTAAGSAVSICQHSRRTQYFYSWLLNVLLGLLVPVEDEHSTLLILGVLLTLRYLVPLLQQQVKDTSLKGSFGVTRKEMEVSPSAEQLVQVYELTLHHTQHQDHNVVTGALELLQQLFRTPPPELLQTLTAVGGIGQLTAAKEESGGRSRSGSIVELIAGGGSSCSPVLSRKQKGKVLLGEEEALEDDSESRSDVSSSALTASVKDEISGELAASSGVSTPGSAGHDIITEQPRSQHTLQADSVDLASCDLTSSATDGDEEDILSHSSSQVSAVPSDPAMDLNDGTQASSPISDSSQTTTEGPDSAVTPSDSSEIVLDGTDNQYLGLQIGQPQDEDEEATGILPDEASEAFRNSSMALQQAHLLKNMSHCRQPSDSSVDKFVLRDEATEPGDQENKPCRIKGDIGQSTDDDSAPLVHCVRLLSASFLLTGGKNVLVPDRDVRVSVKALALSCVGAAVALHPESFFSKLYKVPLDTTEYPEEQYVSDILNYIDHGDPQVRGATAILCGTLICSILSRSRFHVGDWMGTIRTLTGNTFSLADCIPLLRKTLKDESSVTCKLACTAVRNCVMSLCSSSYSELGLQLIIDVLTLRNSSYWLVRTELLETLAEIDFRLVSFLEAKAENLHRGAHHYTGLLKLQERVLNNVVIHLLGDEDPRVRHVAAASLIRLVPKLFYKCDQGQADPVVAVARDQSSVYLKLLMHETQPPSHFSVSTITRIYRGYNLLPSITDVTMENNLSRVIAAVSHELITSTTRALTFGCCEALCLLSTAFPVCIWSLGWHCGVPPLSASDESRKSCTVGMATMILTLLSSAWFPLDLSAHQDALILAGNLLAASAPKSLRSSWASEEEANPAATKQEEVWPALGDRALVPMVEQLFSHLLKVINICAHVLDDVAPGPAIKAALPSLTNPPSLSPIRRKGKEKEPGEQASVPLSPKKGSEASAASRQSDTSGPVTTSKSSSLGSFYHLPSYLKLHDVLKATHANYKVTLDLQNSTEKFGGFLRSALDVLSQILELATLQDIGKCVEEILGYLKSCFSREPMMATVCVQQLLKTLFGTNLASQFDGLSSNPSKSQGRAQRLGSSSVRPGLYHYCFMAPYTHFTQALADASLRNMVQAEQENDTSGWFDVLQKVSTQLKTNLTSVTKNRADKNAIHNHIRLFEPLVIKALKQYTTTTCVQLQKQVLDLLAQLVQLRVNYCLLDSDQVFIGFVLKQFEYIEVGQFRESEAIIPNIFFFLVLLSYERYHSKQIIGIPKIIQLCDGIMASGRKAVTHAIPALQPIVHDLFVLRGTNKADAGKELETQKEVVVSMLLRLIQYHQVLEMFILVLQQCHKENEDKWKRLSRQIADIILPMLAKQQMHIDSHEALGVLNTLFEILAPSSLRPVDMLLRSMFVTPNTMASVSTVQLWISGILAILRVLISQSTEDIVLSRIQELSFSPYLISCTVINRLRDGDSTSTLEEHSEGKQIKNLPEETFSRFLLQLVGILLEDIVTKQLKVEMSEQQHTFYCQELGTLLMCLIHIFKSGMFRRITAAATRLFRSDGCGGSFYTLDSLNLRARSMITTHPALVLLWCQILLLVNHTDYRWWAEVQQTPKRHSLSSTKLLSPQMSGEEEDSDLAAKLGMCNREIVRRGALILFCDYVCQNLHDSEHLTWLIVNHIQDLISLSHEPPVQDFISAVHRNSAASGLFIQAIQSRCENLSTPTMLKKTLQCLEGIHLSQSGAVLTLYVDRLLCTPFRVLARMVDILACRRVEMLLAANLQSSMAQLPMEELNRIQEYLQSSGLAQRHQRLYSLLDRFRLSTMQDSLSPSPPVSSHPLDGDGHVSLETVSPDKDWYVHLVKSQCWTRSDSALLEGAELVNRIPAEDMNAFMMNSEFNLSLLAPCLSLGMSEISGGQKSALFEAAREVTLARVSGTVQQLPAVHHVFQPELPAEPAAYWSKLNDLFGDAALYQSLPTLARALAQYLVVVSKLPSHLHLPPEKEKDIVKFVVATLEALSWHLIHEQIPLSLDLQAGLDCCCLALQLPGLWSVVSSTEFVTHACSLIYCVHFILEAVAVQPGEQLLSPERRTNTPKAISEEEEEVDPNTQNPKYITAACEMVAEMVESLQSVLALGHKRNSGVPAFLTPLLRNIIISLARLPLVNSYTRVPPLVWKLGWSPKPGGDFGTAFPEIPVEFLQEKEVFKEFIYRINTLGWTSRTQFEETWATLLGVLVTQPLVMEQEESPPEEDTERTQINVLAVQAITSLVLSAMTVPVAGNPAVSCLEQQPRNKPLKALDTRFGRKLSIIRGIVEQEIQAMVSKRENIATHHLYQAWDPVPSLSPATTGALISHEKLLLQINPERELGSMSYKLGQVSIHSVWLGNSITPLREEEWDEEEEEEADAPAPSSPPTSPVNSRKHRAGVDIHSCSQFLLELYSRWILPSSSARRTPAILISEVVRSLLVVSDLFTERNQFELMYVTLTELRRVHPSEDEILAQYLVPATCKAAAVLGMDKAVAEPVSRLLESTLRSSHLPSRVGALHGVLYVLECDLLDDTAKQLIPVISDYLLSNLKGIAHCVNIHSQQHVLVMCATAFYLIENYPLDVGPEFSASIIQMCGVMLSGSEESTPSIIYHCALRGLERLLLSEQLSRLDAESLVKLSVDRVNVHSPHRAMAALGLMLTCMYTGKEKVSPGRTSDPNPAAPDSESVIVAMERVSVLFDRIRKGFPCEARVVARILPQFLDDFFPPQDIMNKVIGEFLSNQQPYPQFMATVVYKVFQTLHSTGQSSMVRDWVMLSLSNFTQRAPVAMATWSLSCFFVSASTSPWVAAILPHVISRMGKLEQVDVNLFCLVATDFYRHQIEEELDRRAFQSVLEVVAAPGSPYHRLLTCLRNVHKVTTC
Pf apPOL inh – Pf-apPOL DNA polymerase inhibition | Recombinant Pf-apPOL, molecular beacon fluorescence, 1.5 h | inhibition, % at 10 µM | actives 0.25% (n = 210,000) | AID 1794808
Numbers stand for hits; ! = a repeat was not active. No stated cut-off is given here; in the data, active means inhibition above about 50%; inactive means the rest.

Cc1c(C(=O)Nc2ccccc2C(N)=O)cccc1[N+](=O)[O-] was read as mHTT-CaM PPI inh inactive and Pf apPOL inh inactive.
`CC(=O)N1c2ccc(S(=O)(=O)NCc3ccccc3Cl)cc2CC1C` (stereo not drawn) gave mHTT-CaM PPI inh inactive and Pf apPOL inh inactive.
`CCOC(=O)c1c(-c2ccccc2)oc2ccc(OC(C)C(=O)OC)cc12` (stereo not drawn) gave mHTT-CaM PPI inh inactive and Pf apPOL inh inactive.
O=[N+]([O-])c1cc2c(cc1C=Nc1ccc(Nc3ccccc3)cc1)OCO2 was read as mHTT-CaM PPI inh 85.0 and Pf apPOL inh inactive.
`C#Cc1cccc(NC(=O)c2cccs2)c1` gave mHTT-CaM PPI inh inactive and Pf apPOL inh inactive.
Screening COc1ccc(C(=O)N2CCCC(c3nc(CNC(=O)C(C)C)cs3)C2)cc1 (stereo not drawn) returned mHTT-CaM PPI inh inactive and Pf apPOL inh inactive.
Cc1cc2c(cc1C)NC(c1ccc(Cl)c(F)c1)C1=C(CC(C)(C)CC1=O)N2 (stereo not drawn) was read as mHTT-CaM PPI inh 59 and Pf apPOL inh inactive.
Cc1ccc(CNC(=O)c2cc3n(n2)CCCN(Cc2cccc(C)c2)C3=O)cc1 was read as mHTT-CaM PPI inh inactive and Pf apPOL inh inactive.
`COc1ccc(Cl)cc1S(=O)(=O)n1c(C)nc2ccccc21` gave mHTT-CaM PPI inh inactive and Pf apPOL inh inactive.
`COc1ccc(C(C#N)N2N=C(C)CC2c2ccccc2)cc1OC` (stereo not drawn) gave mHTT-CaM PPI inh inactive and Pf apPOL inh inactive.
`c1cc(-c2ccsc2)[nH]n1` gave Pf apPOL inh inactive.
CC1=NN(c2ccccc2)C(=O)/C1=C/c1cccnc1 was read as mHTT-CaM PPI inh inactive and Pf apPOL inh inactive.
Screening CCCNc1cc(N2CCCC(CCC(=O)Nc3ccc4c(c3)OCO4)C2)ncn1 (stereo not drawn) returned mHTT-CaM PPI inh 51.3 and Pf apPOL inh inactive.
For O=c1[nH]c(/C=C/c2ccc(Cl)cc2)nc2ccccc12 the results were mHTT-CaM PPI inh inactive and Pf apPOL inh inactive.
Screening Cn1nc(C(=O)NCc2ccc(Cl)cc2)c2c1CCN(C(=O)c1ccccc1F)C2 returned mHTT-CaM PPI inh inactive and Pf apPOL inh inactive.
Cn1cc(C(=O)NCCc2c[nH]c3ccccc23)c2nn(-c3ccccc3)c(=O)c-2c1 was read as mHTT-CaM PPI inh inactive and Pf apPOL inh inactive.
For CC1=C(C#N)C(=O)NC(=O)/C1=C\c1ccc(-c2cc([N+](=O)[O-])ccc2Cl)o1 the results were mHTT-CaM PPI inh inactive and Pf apPOL inh inactive.
`CN1C(=O)CCc2cc(NC(=O)C3CCCCC3)ccc21` gave mHTT-CaM PPI inh inactive and Pf apPOL inh inactive.
Screening Cc1nnc(NC(=O)c2ccc(S(=O)(=O)NCc3ccc4c(c3)OCO4)o2)s1 returned mHTT-CaM PPI inh 99.9 and Pf apPOL inh inactive.
Fc1ccc(-n2c(Cc3ccsc3)n[nH]c2=S)cc1 was read as Pf apPOL inh inactive.
For COc1ccc(-c2cc3n(n2)CCCN(Cc2ccoc2)C3)cc1 the results were mHTT-CaM PPI inh inactive and Pf apPOL inh inactive.
`O=C(Cn1ccc2ccccc21)N1CCC(COCc2ccccc2)CC1` gave mHTT-CaM PPI inh 58.0 and Pf apPOL inh inactive.
`Cc1cnc2c(ccc3c(C)c(C)cnc32)c1C` gave mHTT-CaM PPI inh 100.
O=C1OCCN1C(=O)[C@H]1[C@H](c2ccc(F)cc2)C(c2ccc(F)cc2)=NN1c1ccccc1 was read as mHTT-CaM PPI inh inactive and Pf apPOL inh inactive.
O=C(Nc1ccccc1F)C1CCN(c2ncnc3c2nc2n3CCCCC2)CC1 was read as mHTT-CaM PPI inh inactive and Pf apPOL inh 96.
Screening O=C(Nc1nnc(C2CC(=O)N(c3ccccc3)C2)o1)c1ccccc1 (stereo not drawn) returned mHTT-CaM PPI inh inactive and Pf apPOL inh inactive.
For Cc1onc(-c2c(Cl)cccc2Cl)c1C(=O)Nc1nc2ccc([N+](=O)[O-])cc2s1 the results were mHTT-CaM PPI inh 85 and Pf apPOL inh inactive.
`CCCCCCN1C[C@H](n2cc(-c3ccc(F)cc3)nn2)[C@@H](O)C[C@@H]1c1ccccc1` gave mHTT-CaM PPI inh 60 and Pf apPOL inh inactive.
CNC(=O)c1cc(NC(=O)C2CCC2)cc2nc(C)ccc12 was read as mHTT-CaM PPI inh inactive and Pf apPOL inh inactive.
CC(=O)N1CCc2cc(Br)cc(S(=O)(=O)NCc3ccc(Cl)cc3)c21 was read as mHTT-CaM PPI inh inactive and Pf apPOL inh inactive.
N#CC1=C(N)C(C#N)(C#N)C(c2ccccc2I)C2CCCC=C12 (stereo not drawn) was read as mHTT-CaM PPI inh inactive and Pf apPOL inh inactive.
For COC(=O)c1ccsc1NC(=O)CCS(=O)(=O)c1ccccc1 the results were mHTT-CaM PPI inh inactive and Pf apPOL inh inactive.
`O=C(Oc1ccc2c(c1)OCC2=O)c1cccs1` gave Pf apPOL inh inactive.
Screening CCC(Sc1nc(NC2CCCCC2)c2ccccc2n1)C(=O)NCCCOC (stereo not drawn) returned mHTT-CaM PPI inh inactive and Pf apPOL inh inactive.
`N#CCSc1nc(-c2ccccc2)c(-c2ccccc2)o1` gave mHTT-CaM PPI inh inactive and Pf apPOL inh 92!.
For Cc1cccc(NS(=O)(=O)c2ccc(Cl)cc2)n1 the results were mHTT-CaM PPI inh inactive and Pf apPOL inh inactive.
For CCn1c(SCc2cc(=O)n3ccccc3n2)nc2ccsc2c1=O the results were mHTT-CaM PPI inh inactive and Pf apPOL inh inactive.
C#CCN1C(=O)C(O)(CC(=O)c2cc(C)ccc2C)c2ccccc21 (stereo not drawn) was read as mHTT-CaM PPI inh inactive and Pf apPOL inh inactive.
For COc1ccc(CCN2CC(=O)N3CCCC(C4=CC(=O)C=CC4=O)=C3C2=O)cc1OC the results were mHTT-CaM PPI inh inactive and Pf apPOL inh inactive.
For COc1cccc(C(=O)Nc2c3c(nn2-c2ccccc2C)CSC3)c1 the results were mHTT-CaM PPI inh inactive and Pf apPOL inh inactive.
`COc1cc(CN2CCN(C/C=C/c3ccccc3)CC2)c([N+](=O)[O-])cc1OC` gave mHTT-CaM PPI inh 82 and Pf apPOL inh inactive.
Screening CC(=O)c1ccc(NC(=O)c2ccccc2[N+](=O)[O-])cc1 returned mHTT-CaM PPI inh inactive and Pf apPOL inh inactive.
For COc1ccc(C(=O)N2CCc3c(nc4cc(-c5ccccc5)[nH]n4c3=O)C2)c(OC)n1 the results were mHTT-CaM PPI inh 56 and Pf apPOL inh inactive.
COc1ccc(-c2oc(NC(=O)C(F)(F)F)c(C#N)c2-c2ccc(OC)cc2)cc1 was read as mHTT-CaM PPI inh 63 and Pf apPOL inh inactive.
Screening CN(CC(=O)NCc1ccc(Cl)cc1)S(=O)(=O)c1ccc2[nH]c3c(c2c1)CCCC3 returned mHTT-CaM PPI inh 58 and Pf apPOL inh inactive.
`Cn1cc(C(c2ccco2)c2cn(C)c3ccccc23)c2ccccc21` gave mHTT-CaM PPI inh 58 and Pf apPOL inh inactive.
For Cc1cccc(NC(=O)C2CCCN(S(=O)(=O)c3ccc(Br)s3)C2)c1 (stereo not drawn) the results were mHTT-CaM PPI inh inactive and Pf apPOL inh inactive.
For CN1CC2([N+](=O)[O-])CC=C(Oc3ccccc3)C([N+](=O)[O-])(C1)C2 (stereo not drawn) the results were mHTT-CaM PPI inh inactive and Pf apPOL inh inactive.
Screening Cc1cc(Cl)ccc1NC(=O)N1CCc2c(nc(-c3ccc(F)cc3)[nH]c2=O)C1 returned mHTT-CaM PPI inh inactive and Pf apPOL inh inactive.
`CC1=NN(c2ccc(C)cc2)C(=O)/C1=C/c1ccc(F)cc1` gave mHTT-CaM PPI inh inactive and Pf apPOL inh inactive.
For CCCNC(=O)C1(c2ccc(NC(=O)C(C)(C)C)cc2)CCCCC1 the results were mHTT-CaM PPI inh inactive and Pf apPOL inh inactive.
Screening N#Cc1c(OCC(F)(F)F)ccc(C(=O)Nc2cccc(C(F)(F)F)c2)c1OCC(F)(F)F returned Pf apPOL inh inactive.

Screening data: PubChem BioAssay, University of Kansas High Throughput Screening Laboratory
